From PubChem BioAssay (NCATS)
Inconclusive results are not listed. Active and inactive are the calls of the source. Calls come from the whole dose curve; as a rule, active = well fitted curve in the direction sought with a large enough effect; inconclusive = small, poorly fitted or top-dose-only effect, or another doubt; inactive = no such curve, though single readings can be large; an effect the other way counts as inactive or inconclusive.

Key:
[1] = test system: C33A; test: Primary qHTS to identify gynecologic anti-cancer compounds using libraries of approved drugs and bioactive compounds (AID 1345084); conditions: Gynecologic cancer cell panel viability, ATPlite luminescence, 48 h; series mostly up to 57.5 µM; note: nearly all actives have a fitted effect of over 55% in size
How it was run: (§1)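 In this quantitative HTS, cell killing is estimated from loss of ATP-dependent luciferase light. Cells see five compound concentrations over a 48 h exposure.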

[2] = test system: CAOV3; test: as above; conditions: Gynecologic cancer cell panel viability, ATPlite luminescence, 48 h; series mostly up to 57.5 µM
How it was run: as §1

[3] = test system: CASKI; test: as above; conditions: Gynecologic cancer cell panel viability, ATPlite luminescence, 48 h; series mostly up to 57.5 µM
How it was run: as §1

[4] = test system: Es-2; test: as above; conditions: Gynecologic cancer cell panel viability, ATPlite luminescence, 48 h; series mostly up to 57.5 µM
How it was run: as §1

[5] = test system: HeLa; test: as above; conditions: Gynecologic cancer cell panel viability, ATPlite luminescence, 48 h; series mostly up to 57.5 µM
How it was run: as §1

[6] = test system: Hek293T; test: as above; conditions: Gynecologic cancer cell panel viability, ATPlite luminescence, 48 h, control line for the selectivity index; series mostly up to 57.5 µM
How it was run: as §1

[7] = test system: JEG-3; test: as above; conditions: Gynecologic cancer cell panel viability, ATPlite luminescence, 48 h; series mostly up to 57.5 µM
How it was run: as §1

[8] = test system: OV90; test: as above; conditions: Gynecologic cancer cell panel viability, ATPlite luminescence, 48 h; series mostly up to 57.5 µM
How it was run: as §1

[9] = test system: PA-1; test: as above; conditions: Gynecologic cancer cell panel viability, ATPlite luminescence, 48 h; series mostly up to 57.5 µM
How it was run: as §1

[10] = test system: SKOV3; test: as above; conditions: Gynecologic cancer cell panel viability, ATPlite luminescence, 48 h; series mostly up to 57.5 µM
How it was run: as §1

[11] = test system: Tov-21-G; test: as above; conditions: Gynecologic cancer cell panel viability, ATPlite luminescence, 48 h; series mostly up to 57.5 µM
How it was run: as §1

[12] = test system: Tov112D; test: as above; conditions: Gynecologic cancer cell panel viability, ATPlite luminescence, 48 h; series mostly up to 57.5 µM
How it was run: as §1

[13] = Drug repurposing screens with cells derived from glioblastoma tumor samples (AID 1345199); conditions: GBM patient neurospheres viability, ATP luminescence, 48 h; note: nearly all actives have a fitted effect of over 40% in size
How it was run: (§2)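 Primary testing used CD133+ neurospheres from four GBM patients, seven concentrations, 48 h exposure and ATP-based viability; confirmation added three slower-growing patient lines.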

[14] = test system: astro; test: as above; conditions: viability, ATP luminescence, 48 h; series mostly up to 45.9 µM
How it was run: as §2

[15] = at 45.9 µM (top of the series), tumour line B
[16] = at 45.9 µM (top of the series), tumour line D
[17] = at 46 µM (top of the series), tumour line A
[18] = at 46.1 µM (top of the series), tumour line C
[19] = at 20 µM (top of the series), tumour line C
[20] = at 21.2 µM (top of the series), tumour line B
[21] = at 21.2 µM (top of the series), tumour line D
[22] = at 21.3 µM (top of the series), tumour line A
% is set by controls: 0 for no effect and ±100 for the full control effect.

CC(C)C[C@@H](N)C(=O)O
inactive: outcome [1] | outcome [2] | outcome [3] | outcome [4] | outcome [5] | outcome [6] | outcome [7] | Potency [8] | outcome [9] | outcome [10] | outcome [11] | outcome [12] | activity, negative = cell killing [13, 15] 3.77% | activity, negative = cell killing [13, 16] 29.1% | activity, negative = cell killing [13, 17] 14.9% | activity, negative = cell killing [13, 18] -0.0622% | outcome [14]

CCN(CC)S(=O)(=O)c1ccc(C(=O)O)cc1
inactive: outcome [1] | outcome [2] | outcome [3] | outcome [4] | outcome [5] | outcome [6] | outcome [7] | Potency [8] | outcome [9] | outcome [10] | outcome [11] | outcome [12] | activity, negative = cell killing [13, 15] -12.2% | activity, negative = cell killing [13, 16] -3.35% | activity, negative = cell killing [13, 17] -16.8% | activity, negative = cell killing [13, 18] -15.2% | outcome [14]

COc1ccccc1OCC(O)CO (stereo unspecified)
inactive: outcome [1] | outcome [2] | outcome [3] | outcome [4] | outcome [5] | outcome [6] | outcome [7] | Potency [8] | outcome [9] | outcome [10] | outcome [11] | outcome [12] | activity, negative = cell killing [13, 19] 14.1% | activity, negative = cell killing [13, 20] -4.78% | activity, negative = cell killing [13, 21] -22.3% | activity, negative = cell killing [13, 22] -18.5% | outcome [14]

CN1C(C)(C)CCCC1(C)C
inactive: outcome [1] | outcome [2] | outcome [3] | outcome [4] | outcome [5] | outcome [6] | outcome [7] | Potency [8] | outcome [9] | outcome [10] | outcome [11] | outcome [12] | activity, negative = cell killing [13, 15] -6.99% | activity, negative = cell killing [13, 16] 3.96% | activity, negative = cell killing [13, 17] -29.4% | activity, negative = cell killing [13, 18] -8.74% | outcome [14]

COc1cc(O)cc(O)c1
inactive: outcome [1] | outcome [2] | outcome [3] | outcome [4] | outcome [5] | outcome [6] | outcome [7] | Potency [8] | outcome [9] | outcome [10] | outcome [11] | outcome [12] | activity, negative = cell killing [13, 15] -0.182% | activity, negative = cell killing [13, 16] -4.84% | activity, negative = cell killing [13, 17] -38.5% | activity, negative = cell killing [13, 18] -3.31% | outcome [14]

NC(=O)CC[C@@H](N)C(=O)O
inactive: outcome [1] | outcome [2] | outcome [3] | outcome [4] | outcome [5] | outcome [6] | outcome [7] | Potency [8] | outcome [9] | outcome [10] | outcome [11] | outcome [12] | activity, negative = cell killing [13, 15] -5.88% | activity, negative = cell killing [13, 16] 12.3% | activity, negative = cell killing [13, 17] 4.73% | activity, negative = cell killing [13, 18] 1.46% | outcome [14]

NS(=O)(=O)c1ccc(C(=O)O)cc1
inactive: outcome [1] | outcome [2] | outcome [3] | outcome [4] | outcome [5] | outcome [6] | outcome [7] | Potency [8] | outcome [9] | outcome [10] | outcome [11] | outcome [12] | activity, negative = cell killing [13, 15] -5.24% | activity, negative = cell killing [13, 16] 4.61% | activity, negative = cell killing [13, 17] -19% | activity, negative = cell killing [13, 18] -15.2% | outcome [14]

COc1nccnc1NS(=O)(=O)c1ccc(N)cc1
inactive: outcome [1] | outcome [2] | outcome [3] | outcome [4] | outcome [5] | outcome [6] | outcome [7] | Potency [8] | outcome [9] | outcome [10] | outcome [11] | outcome [12] | activity, negative = cell killing [13, 15] 0.463% | activity, negative = cell killing [13, 16] -17.5% | activity, negative = cell killing [13, 17] -24.3% | activity, negative = cell killing [13, 18] -3.06% | outcome [14]

CCN(CC)CCOC(=O)C(c1ccccc1)c1ccccc1
inactive: outcome [1] | outcome [2] | outcome [3] | outcome [4] | outcome [5] | outcome [6] | outcome [7] | Potency [8] | outcome [9] | outcome [10] | outcome [11] | outcome [12] | activity, negative = cell killing [13, 15] -13.3% | activity, negative = cell killing [13, 16] -3.55% | activity, negative = cell killing [13, 17] -25.1% | activity, negative = cell killing [13, 18] -20.1% | outcome [14]

O=c1[nH]c(=O)c2ccccc2o1
inactive: outcome [1] | outcome [2] | outcome [3] | outcome [4] | outcome [5] | outcome [6] | outcome [7] | Potency [8] | outcome [9] | outcome [10] | outcome [11] | outcome [12] | activity, negative = cell killing [13, 15] -11% | activity, negative = cell killing [13, 16] -4.94% | activity, negative = cell killing [13, 17] -29.8% | activity, negative = cell killing [13, 18] -24.8% | outcome [14]

C/C=C/C(=O)N(CC)c1ccccc1C
inactive: outcome [1] | outcome [2] | outcome [3] | outcome [4] | outcome [5] | outcome [6] | outcome [7] | Potency [8] | outcome [9] | outcome [10] | outcome [11] | outcome [12] | activity, negative = cell killing [13, 19] -3.94% | activity, negative = cell killing [13, 20] 0.996% | activity, negative = cell killing [13, 21] -17.6% | activity, negative = cell killing [13, 22] -13.7% | outcome [14]

CCc1cccc(CC)c1NC(=O)CN(CC(=O)O)CC(=O)O
inactive: outcome [1] | outcome [2] | outcome [3] | outcome [4] | outcome [5] | outcome [6] | outcome [7] | Potency [8] | outcome [9] | outcome [10] | outcome [11] | outcome [12] | activity, negative = cell killing [13, 19] -11.2% | activity, negative = cell killing [13, 20] -2.25% | activity, negative = cell killing [13, 21] -7.08% | activity, negative = cell killing [13, 22] -26% | outcome [14]

NC(N)=NS(=O)(=O)c1ccc(N)cc1
inactive: outcome [1] | outcome [2] | outcome [3] | outcome [4] | outcome [5] | outcome [6] | outcome [7] | Potency [8] | outcome [9] | outcome [10] | outcome [11] | outcome [12] | activity, negative = cell killing [13, 19] 3.63% | activity, negative = cell killing [13, 20] -6.02% | activity, negative = cell killing [13, 21] 9.81% | activity, negative = cell killing [13, 22] 6.37% | outcome [14]
